Measurements published in the supplement of paper PMC10681739.

target: T1, ETS1 (UniProt P14921); assay: TF binding intensity (PBM fluorescence), negative control probe (arbitrary fluorescence units); higher = stronger binding
T1 sequence: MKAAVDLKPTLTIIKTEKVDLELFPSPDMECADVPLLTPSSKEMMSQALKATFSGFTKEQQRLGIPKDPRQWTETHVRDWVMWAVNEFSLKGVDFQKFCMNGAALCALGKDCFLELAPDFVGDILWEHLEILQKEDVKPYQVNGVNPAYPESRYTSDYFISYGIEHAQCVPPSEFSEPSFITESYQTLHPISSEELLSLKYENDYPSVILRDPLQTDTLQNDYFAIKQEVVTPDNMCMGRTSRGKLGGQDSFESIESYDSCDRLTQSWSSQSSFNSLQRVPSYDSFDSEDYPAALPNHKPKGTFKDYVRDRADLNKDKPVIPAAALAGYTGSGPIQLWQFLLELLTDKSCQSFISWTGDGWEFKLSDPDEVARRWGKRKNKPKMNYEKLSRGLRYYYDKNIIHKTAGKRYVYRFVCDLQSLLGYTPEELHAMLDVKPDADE
Procedure: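 gcPBM negative-control 36-bp genomic probes lacking TF binding sites. Each was incubated with recombinant human ETS1 or RUNX1 alone and detected by antibody fluorescence. Values are medians over replicate spots (4 spots for the ETS1-RUNX1 arrays, 3 for the ETS1-ETS1 array). The probes sit in constant array flanks that are not printed.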

Sequence | TF binding intensity
TGACCATTTGAGGTTTGTGGTTATGCATATAAAATG (protein concentration 1 nM) | 577
CTCTACCTACAAAAAGACTGCAATTGTGTTACCTTT (protein concentration 10 nM) | 132
CACACACTAAATCTCTGTACTAAATGAAAGGTTGCT (protein concentration 10 nM) | 139
ACACATCAAAATGTCTGTGGTTTTTATGAAAAATAG (protein concentration 1 nM) | 510
TGACCGGCAGGCCCGAAGCCCCCTGGGATGCCTGGC (protein concentration 10 nM) | 105
AGGTGATATCTATCCCTTTCATTTCTTCTGAACAGG (protein concentration 10 nM) | 114
GCCTTGCCTTGGTCATGTTTGACTCTGCCTTCAACT (protein concentration 10 nM) | 146
AACAGCCCCCTGAACTGCAGGGTGTGACTGTTAGCC (protein concentration 10 nM) | 140
GTGAATTCAAAACAACCCACAGTTTTAATTCTCTGT (protein concentration 1 nM) | 452
AAAATACTGCCTTCAAGTACTGTGACTCTTTTCAGG (protein concentration 10 nM) | 112
GCTTTTTTTTTCTGTTGTGGGAGAAAGATGAGAGTC (protein concentration 1 nM) | 535
TCTTGTATTTTCCTAAAGATTTGTGTGCTGTTTCTC (protein concentration 10 nM) | 100
CTACAAGTCGTGAAGGGGCGAGGCGCAAAAGCGTAG (protein concentration 10 nM) | 125
